Screens deposited in PubChem BioAssay by several laboratories.
FAS-TE inh: FAS thioesterase domain inhibitors, primary screen, biochemical, fluorescence intensity, uHTS | Fatty acid synthase (Homo sapiens), P49327 | recombinant FAS-TE, OMFH fluorogenic substrate, fluorescence endpoint | inhibition, % at 15 µM | 360,000 compounds, 0.67% hits;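 active means compounds whose normalised, plate-corrected inhibition of enzyme fluorescence in the single-dose primary screen is 50% or more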
NadD inh: inhibitors of S. aureus NadD, primary screen, biochemical, colorimetric, uHTS; Nicotinate-nucleotide adenylyltransferase NadD (Staphylococcus aureus N315); purified NadD enzyme, colorimetric absorbance read-out; inhibition, % at 20 µM; 360,000 compounds, 0.78% hits; AID 602399, 2012; in the data active means inhibition above about 26%
CRFBP-R2 block: antagonists of CRF-BP/CRF-R2 complex, primary screen, cell-based, HEK293, calcium dye fluorescence, uHTS | CRF-induced calcium fluorescence | inhibition, % at 11.8 µM | 350,000 compounds, 0.59% hits | AID 588475, 2011;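 active means inhibition of the ligand-induced calcium signal above about 50% at the single tested concentration, limit read from the data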
Myeloid diff 2: induction of myeloid progenitor differentiation, primary screen, cell-based, flow cytometry, MLPCN library | ER-HoxA9 myeloid progenitors, lysozyme-GFP differentiation | calls only at 10 µM | 360,000 compounds, 1% hits;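 active means normalized GFP-positive differentiation at or above the plate's own cutoff, the solvent-only control mean plus 3 SD; inconclusive means no clear call, values can overlap the other calls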;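 further: cells exposed to compound for four days before flow analysis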
NRP1-CendR mod: modulators of CendR peptide binding to NRP-1, primary screen, biochemical, fluorescence polarization, uHTS | inhibition, % at 25 µM | AID 602438, 2012 | 360,000 compounds, 0.85% hits | FAM-RPARPAR peptide binding to NRP-1;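 active means inhibition or corrected inhibition above about 18%, plus a signal ratio from 0.5 to 1.5, limit read from the data, passing the limit was not always enough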
Numbers stand for hits. Sampled rows, rich in hits. Any-hit rate of the full collection: about 3.6%.

How did c1coc(CNc2c3c(nc4ccccc24)CCC3)c1 do in these assays?
FAS-TE inh: inactive; NadD inh: inactive; CRFBP-R2 block: inactive; Myeloid diff 2: active; NRP1-CendR mod: inactive

What do the screens show for `O=C(CC(NC(=O)OCc1ccccc1)C(=O)OCc1ccccc1)OCc1ccccc1` (stereo not drawn)?
FAS-TE inh: inactive; NadD inh: inactive; CRFBP-R2 block: 88.2; Myeloid diff 2: inactive; NRP1-CendR mod: inactive

What do the screens show for `CC(C)NC(=O)C1(C)CCN1C(=O)c1cccn1C` (stereo not drawn)?
FAS-TE inh: inactive; NadD inh: inactive; Myeloid diff 2: inactive; NRP1-CendR mod: inactive

How did CC(C)=C1C2CCC1C(C(=O)Nc1sc(C)c(-c3ccc(C(C)C)cc3)c1C(N)=O)C2C(=O)O (stereo not drawn) do in these assays?
FAS-TE inh: inactive; NadD inh: inactive; CRFBP-R2 block: 109; Myeloid diff 2: inactive; NRP1-CendR mod: inactive

What do the screens show for `CCOc1ccc(N(CC(=O)NCCc2ccccc2)C(=O)CCC(=O)Nc2cc(C)ccn2)cc1`?
FAS-TE inh: inactive; NadD inh: inactive; CRFBP-R2 block: inactive; Myeloid diff 2: active; NRP1-CendR mod: inactive

What do the screens show for `O=C(N/N=C/C=C\c1ccccc1)c1cnccn1`?
FAS-TE inh: inactive; NadD inh: inactive; CRFBP-R2 block: inactive; Myeloid diff 2: inactive; NRP1-CendR mod: inactive

What do the screens show for `Cc1nc2nc(-c3cccnc3)[nH]n2c(=O)c1C`?
FAS-TE inh: inactive; NadD inh: inactive; CRFBP-R2 block: inactive; Myeloid diff 2: inactive; NRP1-CendR mod: inactive

What do the screens show for `COc1ccc(OC)c(CNC(=O)Cc2c(C(=O)O)[nH]c3ccc(Cl)cc23)c1`?
FAS-TE inh: inactive; NadD inh: inactive; CRFBP-R2 block: inactive; Myeloid diff 2: inactive; NRP1-CendR mod: inactive

How did COc1ccc(OC)c(-c2cc(C3CCN(C(=O)OC(C)(C)C)CC3)[nH]n2)c1 do in these assays?
FAS-TE inh: inactive; NadD inh: inactive; CRFBP-R2 block: inactive; Myeloid diff 2: inactive; NRP1-CendR mod: inactive

What do the screens show for `COC(=O)/C(=C/Nc1ccc(O)cc1)[N+](=O)[O-]`?
FAS-TE inh: inactive; NadD inh: inactive; CRFBP-R2 block: inactive; Myeloid diff 2: inactive; NRP1-CendR mod: inactive

What do the screens show for `Cc1c(N2C(=O)/C(=C\c3cccc4ccccc34)SC2=S)c(=O)n(-c2ccccc2)n1C`?
FAS-TE inh: inactive; NadD inh: 42; CRFBP-R2 block: inactive; Myeloid diff 2: inactive; NRP1-CendR mod: inactive

Results for O=C(NC1CCN(Cc2ccccc2)CC1)c1[nH]c(C(F)(F)F)nc1-c1ccccc1 ?
FAS-TE inh: inactive; NadD inh: inactive; Myeloid diff 2: inactive; NRP1-CendR mod: inactive

Results for O=C1CC(=O)N(C2CCCCC2)C(=O)N1c1ccccc1S(=O)(=O)Oc1ccccc1 ?
FAS-TE inh: inactive; NadD inh: inactive; Myeloid diff 2: active; NRP1-CendR mod: inactive

Results for COC(=O)[C@]1(Cc2ccccc2)N[C@H](c2ccc(-c3ccc4c(c3)OCO4)cc2)[C@@H]2C(=O)N(C)C(=O)[C@@H]21 ?
FAS-TE inh: 86; NadD inh: inactive; CRFBP-R2 block: inactive; Myeloid diff 2: inactive; NRP1-CendR mod: inactive

Results for Cn1ccnc1SCC(=O)Nc1cc(F)ccc1F ?
FAS-TE inh: inactive; NadD inh: inactive; CRFBP-R2 block: inactive; Myeloid diff 2: inactive; NRP1-CendR mod: inactive

How did C[C@H](NC(=O)c1ccco1)C(=O)NCCc1ccc(S(N)(=O)=O)cc1 do in these assays?
FAS-TE inh: inactive; NadD inh: inactive; CRFBP-R2 block: inactive; Myeloid diff 2: inactive; NRP1-CendR mod: inactive

What do the screens show for `O=C(CN1c2cccc3cccc(c23)S1(=O)=O)NCCc1ccccc1`?
FAS-TE inh: inactive; NadD inh: inactive; CRFBP-R2 block: inactive; Myeloid diff 2: inactive; NRP1-CendR mod: inactive

How did CC(=O)CSc1nnc(Cc2ccc3c(c2)OCO3)o1 do in these assays?
FAS-TE inh: inactive; NadD inh: inactive; CRFBP-R2 block: inactive; Myeloid diff 2: inactive; NRP1-CendR mod: inactive

Results for CCOc1ccc(CCNC(=O)CN2C(=O)NC(CCSC)C2=O)cc1OCC (stereo not drawn) ?
FAS-TE inh: inactive; NadD inh: inactive; CRFBP-R2 block: inactive; Myeloid diff 2: active; NRP1-CendR mod: inactive

Results for O=C(Cn1nc(-c2cccc([N+](=O)[O-])c2)c2ccccc2c1=O)NCC1CCCO1 (stereo not drawn) ?
FAS-TE inh: inactive; NadD inh: inactive; CRFBP-R2 block: inactive; NRP1-CendR mod: inactive

How did CC(=O)N1CCN(C(=O)c2ccc(S(=O)(=O)Nc3ccccc3F)cc2)CC1 do in these assays?
FAS-TE inh: inactive; NadD inh: inactive; CRFBP-R2 block: inactive; Myeloid diff 2: inactive; NRP1-CendR mod: inactive

Results for COc1cccc(C2CC(c3ccc(Br)cc3)=NN2C(=O)c2ccncc2)c1OC (stereo not drawn) ?
FAS-TE inh: inactive; NadD inh: inactive; CRFBP-R2 block: inactive; Myeloid diff 2: inactive; NRP1-CendR mod: inactive

What do the screens show for `CCC(=O)c1ccc(OCC(=O)NCCCN2CCOCC2)cc1`?
FAS-TE inh: inactive; NadD inh: inactive; CRFBP-R2 block: 52; Myeloid diff 2: inactive; NRP1-CendR mod: inactive

How did Cc1ccc(NC2=NCCCCC2)cc1 do in these assays?
FAS-TE inh: inactive; NadD inh: inactive; CRFBP-R2 block: inactive; Myeloid diff 2: inactive; NRP1-CendR mod: inactive

How did N#Cc1nc(-c2ccco2)oc1NCc1ccc(F)cc1 do in these assays?
FAS-TE inh: inactive; NadD inh: inactive; CRFBP-R2 block: inactive; Myeloid diff 2: inactive; NRP1-CendR mod: 23

How did CN1C(=O)C(C)(C)c2cc(S(=O)(=O)N3CCC(C(=O)Nc4ccc(Cl)cc4)CC3)ccc21 do in these assays?
FAS-TE inh: inactive; NadD inh: inactive; CRFBP-R2 block: inactive; Myeloid diff 2: inactive; NRP1-CendR mod: inactive

How did CCN(CC)CCNC(=O)c1ccc(NC(=O)c2cccc(S(=O)(=O)N3c4ccccc4CC3C)c2)cc1 (stereo not drawn) do in these assays?
FAS-TE inh: inactive; NadD inh: inactive; CRFBP-R2 block: inactive; Myeloid diff 2: inactive; NRP1-CendR mod: 29.5

Results for Cc1cccnc1NC(=O)c1cccc(S(=O)(=O)NCc2ccccc2)c1 ?
FAS-TE inh: inactive; NadD inh: inactive; CRFBP-R2 block: inactive; Myeloid diff 2: inactive; NRP1-CendR mod: inactive

What do the screens show for `O=C(CSc1ccccn1)N/N=C/c1ccccc1[N+](=O)[O-]`?
FAS-TE inh: inactive; NadD inh: inactive; CRFBP-R2 block: inactive; Myeloid diff 2: inactive; NRP1-CendR mod: inactive

What do the screens show for `COc1ccc2[nH]c(C)c(CN3CCCCC3)c(=O)c2c1`?
FAS-TE inh: inactive; NadD inh: inactive; CRFBP-R2 block: inactive; NRP1-CendR mod: 32

Results for CCOC(=O)/C(C#N)=C/C=C1\C=Cc2ccccc2N1CC ?
FAS-TE inh: inactive; NadD inh: inactive; CRFBP-R2 block: inactive; Myeloid diff 2: active; NRP1-CendR mod: inactive

How did CC(=O)N1C2=CCCC3CCCCC23c2ccccc21 (stereo not drawn) do in these assays?
FAS-TE inh: inactive; NadD inh: inactive; CRFBP-R2 block: inactive; Myeloid diff 2: active; NRP1-CendR mod: inactive
